The list is not random: actives were taken first. Their share in the collection is about 4.7%.
HTT prom inh = Primary qHTS for Identification of Small Molecule Inhibitors of Huntingtin Promoter Activity. HEK293 HTT promoter firefly luciferase reporter, 24 h. Potency, µM (top dose mostly 57.5 µM), for inactives: at the highest dose activity change, negative = inhibition, hits mostly inhibitors. 48,000 compounds, 0.93% hits; further: potency means the concentration at half of the fitted maximal effect; nearly all actives have a fitted effect of over 50% in size
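HEK293 cells carrying firefly luciferase reporters were seeded at 2,500 per well in Opti-MEM and cultured for 24 h. They were then treated with compounds at up to 57.5 uM final for 24 h at 37 degrees C before Dual-Glo luminescence readout.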
NTMT1 inh = Primary qHTS for Inhibitors of N-terminal methyltransferase 1 (NTMT1): MTaseGlo Assay; NTMT1 MTase-Glo SAH luminescence, purified enzyme; Potency, µM (titrated, usually from 114 µM), for the others: top-dose activity change, negative = inhibition, actives largely listed as inhibitors; 59,000 compounds, 2.5% hits; AID 1645870, 2021;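 further: potency means the concentration at half of the fitted maximal effect; plate controls were DMSO vehicle for no effect and no enzyme for full effect; nearly all actives have a fitted effect of over 65% in size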
Target sequence (Q9BV86 whole entry, looked up): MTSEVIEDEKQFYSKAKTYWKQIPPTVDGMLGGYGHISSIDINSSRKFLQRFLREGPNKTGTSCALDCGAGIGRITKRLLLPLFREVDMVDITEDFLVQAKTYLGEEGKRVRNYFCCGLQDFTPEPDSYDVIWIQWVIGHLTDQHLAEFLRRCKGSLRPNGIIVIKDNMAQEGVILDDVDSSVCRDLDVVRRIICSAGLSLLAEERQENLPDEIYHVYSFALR
FH mod = Identification of activators of human fumarate hydratase by quantitative high-throughput screening; Fumarate hydratase, mitochondrial (Homo sapiens), P07954; FH coupled MDH/diaphorase resazurin fluorescence, 15 min; Potency, µM (top dose mostly 79.9 µM), without a hit: at the top dose activity change, negative = inhibition, usual class: inhibitors; 54,000 compounds, 0.22% hits; AID 1347055, 2019; further: potency means the concentration at half of the fitted maximal effect; on the % scale 0 is the no-effect control and ±100 the full control effect; the screen sought activators but most active calls are inhibition curves; nearly all actives have a fitted effect of over 45% in size
HTT-AS promoter = Primary qHTS for Identification of Small Molecule Activators of Huntingtin-Antisense Promoter Activity. 48,000 compounds, 0.24% hits. HEK293 HTT-AS promoter firefly luciferase reporter, 24 h; response scale: percent change from vehicle, -100% = no light. Potency, µM (highest dose often 57.5 µM), inactives show at the top dose activity change, positive = activation, hits mostly activators. AID 1508624, 2021; further: potency means the concentration at half of the fitted maximal effect; nearly all actives have a fitted effect of over 55% in size
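HEK293 cells carrying firefly luciferase reporters were seeded at 2,500 per well in Opti-MEM and cultured for 24 h. They were then treated with compounds at up to 57.5 uM final for 24 h at 37 degrees C before Dual-Glo luminescence readout.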
GPR32 ag = qHTS for Agonists of Human Resolvin D1 Receptor DRV1; 48,000 compounds, 2.5% hits; activation, % at 76.9 µM; CHO-K1 GPR32 beta-arrestin PathHunter luminescence, 90 min; zero percent set by DMSO-only wells;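 active means activation of at least 60% and not above a set upper limit, about 1 call in 100 departs from these limits; inconclusive means activation of 40% to 60%, or above that upper limit; inactive means activation under 40%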; further: 0% is about no effect
Target sequence (O75388 whole entry, looked up): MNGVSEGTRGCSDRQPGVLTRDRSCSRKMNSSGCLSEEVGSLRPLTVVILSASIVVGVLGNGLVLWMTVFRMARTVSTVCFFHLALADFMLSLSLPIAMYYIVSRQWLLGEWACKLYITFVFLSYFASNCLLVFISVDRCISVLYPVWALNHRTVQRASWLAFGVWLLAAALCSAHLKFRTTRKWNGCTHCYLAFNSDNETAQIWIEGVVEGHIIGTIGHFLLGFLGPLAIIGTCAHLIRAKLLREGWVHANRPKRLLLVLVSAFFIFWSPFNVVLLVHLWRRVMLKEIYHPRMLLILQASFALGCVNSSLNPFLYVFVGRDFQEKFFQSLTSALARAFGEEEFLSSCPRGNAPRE
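Step 1: seed CHO-K1 GPR32 beta-arrestin cells, 2,500/well, overnight at 37 °C. Step 2: add compounds, 90 min at 37 °C. Step 3: detection reagent, 1 h ambient, then luminescence.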
* marks the source's active call; other numbers are inactive results; ? = inconclusive; nt = not tested or not shown; ! = not active in a repeat; [ ] = remark or other dose. Unless noted, the call rests on the fitted dose curve; in most records, active means well fitted curve in the direction sought with a large enough effect; inconclusive means small, poorly fitted or top-dose-only effect, or another doubt; inactive means no such curve, though single readings can be large; an effect the other way counts as inactive or inconclusive.

SMILES	HTT prom inh	NTMT1 inh	FH mod	HTT-AS promoter	GPR32 ag
Cc1cccc(N(C)C(=O)C2CCN(S(=O)(=O)c3cccc4nonc34)CC2)c1	8%	1%	6%	-17%	-13
Cc1ccc(N(C)S(=O)(=O)c2ccc3[nH]c4c(c3c2)CCCC4)cc1	-11%	-27%	?	-20%	109*
C=CC(=O)Nc1cc2c(Nc3ccc(F)c(Cl)c3)ncnc2cc1OCCCN1CCOCC1	-11%	11µM*!	-26%	-41%	1
O=c1c2ccccc2nc2sc(Nc3cccc(Br)c3)nn12	nt	44%	nt	nt	nt
CCOc1ccccc1N1CC(c2nc3ccccc3n2CCCCOc2cc(C)ccc2C)CC1=O (centres undefined)	-6%	89µM*	-15%	-15%	-9
CC(=O)Nc1ccc2nc(SCCOc3ccccc3)sc2c1	14%	-11%	-5%	16%	118*
O=C(NCCCN1CCN(c2ccc(F)cc2)CC1)Nc1ccc(Cl)cc1	-24%	-7%	-7%	-26%	83*
Cc1cccc(N2C(=O)N(Cc3cccc(C#N)c3)c3ccccc3S2(=O)=O)c1	?	4%	-10%	-33%	-11
Cc1ccc(C2CC(=O)Nc3cc4c(cc32)OCCO4)cc1 (centres undefined)	?	-10%	2%	-26%	62*
CC(C)(C)OC(=O)N1CCN(c2ccc(NCc3ccc(-c4ccc(C#N)cc4)s3)cc2)CC1	nt	2%	nt	nt	nt
O=c1cc(-c2ccccc2)oc2cc(O)cc(O)c12	43%	4%	-10%[53.3 µM]	24µM*	nt
CCOc1ccc(-c2nc(CSCC(=O)NCCc3ccc(OCC)c(OCC)c3)c(C)o2)cc1	14µM*	1%	?	-49%	2
Cc1ccc(-c2ccc(=O)n(CC(=O)N(C)CCN(C)C)n2)cc1	nt	18%	nt	nt	nt
O=C(c1ccccc1Cl)N1CCC(c2nc3ccccc3s2)CC1	?	9%	-3%	-21%	78*
COc1cc2oc(=O)c(CC(=O)NCCc3ccccc3F)c(C)c2cc1OC	nt	nt	nt	nt	77*
COc1ccc(S(=O)(=O)c2c(SC)nn(CC(=O)Nc3ccc(C)c(Cl)c3)c2N)cc1	?	11%	?	-66%	86*
CCOc1ccc(C(C)CNC(=O)c2cc3sccc3n2Cc2ccccc2)cc1OCC (centres undefined)	nt	7%	nt	nt	nt
CCCCN1CC(c2nc3ccccc3n2CCCCOc2cccc(C)c2C)CC1=O (centres undefined)	?	29%	?	-38%	109*
CCCCCCCCCCCCCCCC(=O)O	-4%	6%[57.5 µM]	0%[53.3 µM]	2%	-8
O=C(NCCc1ccccc1)c1ccc2nc(N3CCCCC3)sc2c1	?	?	0%	-43%	-7
O=C(Cn1c(=O)oc2cc(S(=O)(=O)NC3CCCC3)ccc21)Nc1ccc(F)c(F)c1	?	5%	-19%	-26%	91*
NS(=O)(=O)Oc1ccc2c3c(c(=O)oc2c1)CCCCC3	nt	28µM*	nt	nt	nt
COc1ccc(CNC(=O)CSc2ncc(S(=O)(=O)c3ccc(Br)cc3)c(=O)[nH]2)cc1	-11%	10%	-5%	-15%	-18
CCOc1ccccc1NC(=O)CSc1nc2ccccc2nc1Cc1ccc(C)cc1	-27%	15%	?	-31%	71*
O=C(OCC#CCSc1nnc(-c2ccc3ccccc3c2)o1)c1cccs1	nt	8%	nt	nt	nt
SMILES	HTT prom inh	NTMT1 inh	FH mod	HTT-AS promoter	GPR32 ag
CCOC(=O)Nc1ccc(NCc2ccc(F)cc2)nc1N	9%	?	13µM*!	9%	-2
CCCOc1ccc(C(=O)Nc2cccc(-c3nc4ccccc4[nH]3)c2)cc1	0%	14%	-20%	-10%	83*
CCn1c(=O)c2cc(C(=O)NCCCN(C)Cc3ccccc3)sc2c2ccccc21	11%	?	?	-3%	38
CCc1ccc(C(=O)c2cn(CC(=O)Nc3cc(OC)cc(OC)c3)c3ccc(CC)cc3c2=O)cc1	4%	-23%	4%	-10%	8
CCOc1cc(CNC(=O)c2ccc3c(c2)N(C)C(=O)C2CCCCN32)cc(OCC)c1OCC (centres undefined)	0%	-7%	?	-24%	-10
O=C(CS(=O)(=O)c1cccc2nsnc12)NCc1ccc(Cl)cc1	-4%	-5%	-24%	-4%	-10
CCOc1c2c(c(OCC)c3ccccc13)C(=O)N(c1ccc(CC(=O)NS(=O)(=O)c3ccccc3)cc1)C2	nt	6%[57.5 µM]	-12%	nt	nt
O=C(CCCCc1ccc2ccccc2c1)C(F)(F)F	nt	3%	-2%[162 µM]	nt	nt
CCn1cc2nc(SCC(=O)Nc3ccc(C)cc3C)n(Cc3ccc(C)cc3)c(=O)c2n1	?	89µM*	-43%	-35%	-7
O=C(NCCCNc1nc(Nc2cccc(NC(=O)N3CCCC3)c2)ncc1I)c1cccs1	?	40µM*	-27%	-46%	nt
O=S(=O)(Nc1ccc(Cl)cc1)c1ccc(NS(=O)(=O)c2ccc3c(c2)OCCO3)cc1	?	-5%	?	-21%	24
CCOc1ccc(CC(=O)NCCc2csc(-c3ccc(C)cc3)n2)cc1	?	19%	4%	-30%	-8
Cc1ccc(OCC(=O)NCC(c2ccc(Cl)cc2)N2CCCCC2)cc1 (centres undefined)	-30%	79µM*	-7%	-17%	-12
Cc1ccccc1-c1nc(CS(=O)(=O)CC(=O)NCC(C)c2ccccc2)c(C)o1 (centres undefined)	-29%	-8%	-17%	-25%	70*
CCN(CC)S(=O)(=O)c1ccc2c(c1)c(=O)c(C(=O)N(C)Cc1ccccc1)cn2C	6%	6%	-2%	-3%	-9
Cc1ccc(Cl)cc1-n1ncc2c(NCCC3=CCCCC3)ncnc21	-33%	?	-23%	19%	49
CS(=O)c1ccc(-c2nc(-c3ccc(F)cc3)c(-c3ccncc3)[nH]2)cc1 (centres undefined)	-9%[116 µM]	35µM*	8%	-25%[116 µM]	nt
O=C(CSc1cn(CCNC(=O)c2c(F)cccc2F)c2ccccc12)Nc1ccccc1F	-8%	0%	-8%	-10%	66*
CCc1ccccc1NC(=O)c1cnc2sc(N3CCCC3)nn2c1=O	-5%	0%	8%	-17%	1
CCc1nnc(SCC(=O)Nc2cc(Cl)c(OC)cc2OC)c2cc3oc(C)cc3n12	-2%	-1%	-5%	-5%	0
CCc1ccc(NC(=O)c2oc3c(c2C)-c2[nH]ncc2CC3)cc1	80%	?	?	?	5

Screening data from PubChem BioAssay.
